Drawing on the supplement of paper PMC3484114, this text covers cell growth for 24 compounds.

± gives the standard deviation.

The test concerns OVCAR-3-derived ovarian cancer stem-like cells (spheroids). Nature of the test: cell growth relative to untreated control; higher = more growth (less inhibition). The conditions noted are these: 2.29 µM; 96 h. The method in brief:
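Percent growth was calculated against untreated wells once blanks were subtracted and Grubbs outliers removed. The cells were OVCAR-3 spheroid-derived stem-like cells, trypsinized and plated at 50,000 cells/mL in stem cell medium on ultra-low attachment 96-well plates for a 24 h preincubation. They were then exposed to compounds at 2.29 uM for 96 h at 37°C, 5% CO2, in 4 replicate wells, and viability was measured by TOX8 resazurin fluorescence (ex 560/em 590 nm) after 4 h.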
Take `COc1ccccc1/C=C1\Sc2scc(-c3cccc([N+](=O)[O-])c3)[n+]2C1=O`: the cell growth is 128 ± 18%. For `COCCOC1=C(Cl)C(=O)c2c(O)ccc(O)c2C1=O` the value was 114 ± 18%; for `Nc1ccn([C@@H]2O[C@H](CO)[C@@H](O)[C@@H]2O)c(=O)n1`, 76.6 ± 11%. For `Nc1ccccc1N` the value was 88.4 ± 25%; for `CCS(=O)(=O)Nc1ccc(Nc2c3ccccc3nc3ccccc23)c(OC)c1`, 32.5 ± 9%.

Compound `C[C@@H]1CC[C@H]2C(C)(C)[C@H]3C[C@@]12CC[C@@]3(C)O` displayed a cell growth of 48.3 ± 7%.

In the case of `O=C(CCc1ccccc1)On1nnc2ccccc2c1=O`, the cell growth came to 79 ± 18%. For `CCCC(=O)OCC1OC(n2ccc(N)nc2=O)C(OC(=O)CCC)C1OC(=O)CCC` (centres undefined) the value was 31.7 ± 19%. The result for `CC(C)CCCCCCCCCCCCC(=O)NCC(=O)N[C@@H]1[C@@H](O)[C@H](O)[C@@H](Nc2ncnc3nc[nH]c23)O[C@H]1[C@@H](O)CO` reads 13.2 ± 4.3%. The result for `CN(C)c1ccc(C=c2c3ccccc3n3c2cc(-c2ccc(Cl)cc2)[n+]3C)cc1` reads 39.7 ± 12%. With `CCN(CC)CCCC(C)NC(=O)c1ccc2c(c1)C(=O)c1ccccc1C2=O` (centres undefined), the cell growth came out at 35.6 ± 15%. For `O=C(c1nc2ccc(Cl)cc2[nH]c1=O)C(O)c1ccc2c(c1)OCO2` (centres undefined) the value was 109 ± 61%; for `COC(=O)c1[nH]c(=S)[nH]c(=O)c1-c1ccc(Cl)cc1`, 37.8 ± 14%; for `Nc1ccc(N)c2c1C(=O)c1ccccc1C2=O`, 97.9 ± 12%. The result for `O=c1[nH]c(=O)n(C2CCCO2)cc1F` (centres undefined) reads 24.9 ± 6.8%; that for `COC(=O)NC1C(C)OC(OC2C/C=C(/C)C3C=CC4C(OC5CC(OC6CC(O)C(OC7CC(O)C(OC)C(C)O7)C(C)O6)C(O)C(C)O5)C(C)CC(C)C4C3(C)/C(O)=C3\C(=O)OC4(CC(C)C(CO)=CC4/C=C\2C)C3=O)CC1(C)[N+](=O)[O-]` (centres undefined), 105 ± 34%; that for `CC(C)(C)N(Cc1ccc2c(c1)OCO2)C(=O)/C=C\[S+]([O-])c1ccccc1` (centres undefined), 41.6 ± 10%.

Turning to `CCCCCC(CN1CCOCC1)C(=O)/C=C/c1ccccc1` (centres undefined), the cell growth amounted to 93 ± 29%.

On to `S=c1nc[nH]c2nc[nH]c12`, for which the cell growth is 95.2 ± 8.4%. For `CC(C)[Si]1(C(C)C)OCC2OC(n3cnc4c(N)ncnc43)C(N)C2O[Si](C(C)C)(C(C)C)O1` (centres undefined) the value was 85.1 ± 22%.

Consider `CN(C)[C@H]1CCC2[C@@H]3CCC4C[C@@H](NC(=O)NC(Cc5ccccc5)c5nccs5)CC[C@]4(C)C3CC[C@@]21C` (some centres undefined), for which the cell growth turned out to be 76.9 ± 20%.

`COc1nc(N)nc2nc[nH]c12` registered a cell growth of 91.9 ± 17%. Compound `Cc1c2ccc3ccccc3c2c[n+]2ccccc12` returned a cell growth of 88.9 ± 14%. The compound `Cc1[nH]c(=O)nc(N/N=C/c2ccc(Cl)cc2)c1C(=O)Nc1ccc(Cl)cc1` had a cell growth of 63.1 ± 11%.
